Out of some 38,000 compounds screened, about 1,200 (3.2%) showed an effect of 50% or more. The median lay at about -58%. Many of the other results were omitted from the sample, so strong results are more common in it than they were.
Test system: Plasmodium falciparum
Assay: Calibr Malaria Delayed Death Assay SOP
Assay type: functional, organism-based
Set-up: scale not given: in the data most compounds retested in dose-response had high values
Conditions: concentration 4.99e-06 (unit not given; other assays of the set use mol/L)

Structure (SMILES)	Percent Effect [%]
CC(CN1CCOCC1)NC(=O)NCCc1ccc(Cl)s1 (centres undefined)	-56.29
CCSc1ncc(CN2CCC(O)(CN3CCOCC3)C(C)(C)C2)cn1 (centres undefined)	16.41
CNC(=O)CN(C(=O)c1ccc(SC)o1)c1cccc(F)c1	-133.7
CC(C)[C@H]1CN(c2ccnc(N)n2)C[C@@H]1NC(=O)C1(C#N)CCOCC1	-66.36
Cc1c(C(=O)NCC(C)(C)S(C)(=O)=O)cccc1-c1ccccn1	-72.33
O=C(CCOc1cccc(F)c1)N1CCCC1Cn1cccn1 (centres undefined)	-132.8
CC(C)[C@H]1CN(S(=O)(=O)c2cccnc2)C[C@@H]1N	-121.7
Cc1ccc(-c2nc(CN3CCCC(Cn4cncn4)C3)co2)cc1 (centres undefined)	-95.97
Cn1cc(CN2CCC3(CC2)CCN(C(=O)c2cscn2)C3)cn1.O=C(O)C(F)(F)F	-97.69
O=C(O)C(F)(F)F.O[C@@H]1CCN(CC2CC2)[C@H]1Cc1ccccc1	63.26
C[C@@H]1CN(c2nc3c(cc2C(N)=O)CCC3)C[C@@]1(O)C1CCC1	-102.5
O=C1N(Cc2ccc(F)c(F)c2)CCCC1(O)CNCC1CCCCC1 (centres undefined)	73.06
CC(C)N1CCCC2(CCN(c3nccc(C(F)(F)F)n3)C2)C1=O (centres undefined)	-74.1
COc1ccc(C)nc1NC(=O)CCc1c(C)nn(C)c1C	-87.92
CNC(=O)c1cn2cc(-c3cccc(Cl)c3)n(CC=C(C)C)c(=O)c2n1	56.44
Cc1ccccc1CC1(C(=O)O)CCCN(c2ncnc3[nH]ccc23)C1 (centres undefined)	-4.529
COC1CCN(C(=O)Cn2ncc(N3CCCCC3)cc2=O)C1 (centres undefined)	-24.14
COC(=O)c1cccc(C(=O)N2CCN(c3ccc(Cl)cc3)CC2)n1	-128.8
CCC(CO)N(Cc1ccc(C(=O)O)cc1)Cc1ccsc1 (centres undefined)	-80.76
CC(C)(C(=O)NCC(=O)N1CCCC1)c1ccccc1F	-11.95
Cc1ccc(C(=O)Nc2nnc(C3CC3)s2)c(-n2cnnn2)c1C	-130.7
CN(Cc1ccncc1)C1COC2(CCN(Cc3ccccn3)CC2)C1.O=C(O)C(F)(F)F.O=C(O)C(F)(F)F.O=C(O)C(F)(F)F.O=C(O)C(F)(F)F (centres undefined)	-49.62
Cn1cccc1C(O)CNC(=O)COc1ccc(Cl)cc1Cl (centres undefined)	-33.74

Structure (SMILES)	Percent Effect [%]
Cc1cc(S(=O)(=O)NCC2CNCCOC2)c(C)cc1Cl (centres undefined)	75.13
CN(CCn1cnc(-c2ccccc2)c1-c1ncc[nH]1)S(C)(=O)=O	-10.43
Cn1nc(-c2ccccc2)c(Cl)c1C(=O)O	13.43
COc1ccc(CC(C)(O)CNC(=O)Cc2cccs2)cc1 (centres undefined)	-86.25
CCOCCOC(C)C(=O)Nc1ccnn1-c1ccccc1C (centres undefined)	-67.54
Cc1ccc(N2CCc3sc(C(=O)NCCN4CCCC4)cc32)nn1	-55.34
CN(C)C(=O)CN1C[C@@H]2CC[C@H](C1)N(C/C=C/c1ccc(F)cc1)C2	41.87
CCNC(=O)c1ccc(N2CCCC(c3nccn3C(C)C)C2)nc1 (centres undefined)	-31.13
CC(NCC1CCN(CCO)CC1)c1cccc(Cl)c1 (centres undefined)	84.07
O=C(O)C(F)(F)F.O=S(=O)(c1cccs1)N1Cc2nc(CN3CCCC3)oc2C1	-93.44
Cc1cccc(CNC(=O)Nc2cc(C(F)(F)F)c[nH]c2=O)n1	-120.3
CCC(NCc1ccccc1C)c1ccccc1OCC(=O)NC (centres undefined)	78.75
CN(CCCc1ccccc1)C(=O)c1ccccc1NCC(=O)O	-16.6
CCCn1ccnc1CN1CCCC(O)(CN2CCCC2)C1 (centres undefined)	-81.98
Cc1cccc(N2CCN(CCCNC(=O)c3cn[nH]c3C)CC2)c1	-117.5
Clc1ccc(C2(NCc3noc(C4CC4)n3)CCOCC2)cc1	-1.957
O=C(CCC1CCCO1)NCCCC(=O)Nc1ccc(Cl)cc1 (centres undefined)	-199.2
Cc1ccc(C(=O)NCc2cc(F)ccc2N2CCCN(C)CC2)o1	33.96
NCC1(c2cccc(C(F)(F)F)c2)CCCCC1	-1.273
CNCC[C@H]1CC(C)(C)Oc2ccc(OCC3CC3)cc21	74.97
CN(C)C(=O)CC1CC2(CCN(Cc3ccco3)CC2)c2ccccc21.O=C(O)C(F)(F)F (centres undefined)	24.78
OCc1csc(N2CCCC(COc3cccc(F)c3)C2)n1 (centres undefined)	81.1
CCC(NC1CCN(S(C)(=O)=O)CC1)c1cccs1 (centres undefined)	-138.1

Structure (SMILES)	Percent Effect [%]
Cc1cc(CN2C[C@H]3CCC[C@@]3(COCc3csc(C)n3)C2)no1.O=C(O)C(F)(F)F	11.53
NC(=O)CN1CC2(CCC1=O)CCN(C(=O)c1ccccc1F)CC2	-172.5
CO[C@@H]1CN(c2ccccc2)S(=O)(=O)[C@@]12CCNC2	-24.96
O=C(Cc1ccccn1)N1C[C@H]2CCC[C@@]2(COc2ccccn2)C1	-9.537
COc1ccc(-c2nonc2N)cc1	-30.35
Clc1ccccc1C1(c2ccnc(-c3ccncc3)n2)CCNCC1	82.92
CC(C)c1noc(C2CCN(C(=O)c3cccs3)CC2)n1	-59
COc1ccc(CN2CCC(O)(CN3CCCCC3)C2)c(C)c1 (centres undefined)	66.37
O=C(c1cccc(CNS(=O)(=O)c2ccccc2F)c1)N1CCCC1	-96.06
CCC[C@H]1CN(c2nc(CO)cs2)C[C@@H]1NC(=O)C1(COC)CC1	71.28
O=S(=O)(CCCN1CCCC1Cn1cncn1)c1ccccc1 (centres undefined)	-135.1
CN(C)CCOCC1CN(C(=O)c2ccsc2)Cc2ccnn2C1.O=C(O)C(F)(F)F.O=C(O)C(F)(F)F (centres undefined)	-18.09
CCS(=O)(=O)N1CCC(Oc2ccc(C#N)cc2)CC1	-74.03
COc1ccc(-n2ccc(C(=O)NCCN3CCCCC3C)n2)cc1 (centres undefined)	-78.7
CCN1CCC2(CC1)CC(NCc1cccs1)c1ccccc1O2.O=C(O)C(F)(F)F.O=C(O)C(F)(F)F (centres undefined)	85.8
CC(C)CC(NC(=O)c1ccco1)c1nnc2ccccn12 (centres undefined)	-178.4
Cc1cccc(NC(=O)C2CSc3ncc(C)c(=O)n3C2)n1 (centres undefined)	-106.9
CS(=O)(=O)NC(=O)c1ccn(-c2ccc(Cl)c(Cl)c2)n1	-100.9
C=Cc1ccc(CN2C(=O)C3(CCNCC3)Nc3ccccc32)cc1	87.33
COc1ccc(-c2nnc(CNCCn3cc(C)cn3)o2)cc1	-61.63
CNC(=O)c1cn2cc(-c3cccc(Cl)c3)n(CC3CC3)c(=O)c2n1	19.26
Cc1nc(COC[C@@]23CCC[C@@H]2CN(Cc2nccs2)C3)cs1.O=C(O)C(F)(F)F	-17.19
Cc1cccc(CNC2CC3(CCN(CCO)CC3)c3ccccc32)n1.O=C(O)C(F)(F)F.O=C(O)C(F)(F)F (centres undefined)	77.51

Structure (SMILES)	Percent Effect [%]
COc1ccc(CCN(C)C(=O)CN2C(=O)OC[C@@H]2C(C)C)cc1OC	-25.4
CSc1ccc(CNC2CCN(CCc3ccncc3)CC2)cc1	92.6
c1cc(CNCCc2cn3ccccc3n2)c2c(c1)OCCCO2	-61.04
CCC(=O)N1CCC[C@]2(C(=O)N(C)C)CN(c3ccccn3)C[C@@H]2C1.O=C(O)C(F)(F)F	-7.405
CN1CCn2c(-c3cccc(F)c3)cnc2C12CCN(CC1CC1)CC2.O=C(O)C(F)(F)F.O=C(O)C(F)(F)F.O=C(O)C(F)(F)F	75.26
COCC(=O)N1CCC2(COCc3cnc(NCc4ccco4)nc32)C1 (centres undefined)	-70.56
CCNc1ncc(CN(Cc2ccccc2)CC(C)CO)cn1 (centres undefined)	-11.14
O=C(NCC1CC1)c1nnc2ccc(Cl)cc2n1	9.063
CC(=O)N(C)CC(=O)NC(C)c1ccc(OCCC(C)C)cc1 (centres undefined)	-42.24
CN(C)c1nc(N2CCCC2)nc2c1CCN(Cc1nccn1C)CC2.O=C(O)C(F)(F)F	3.003
O=C(COc1coc(CN2CCCCC2)cc1=O)Nc1cccc(Cl)c1	-36.85
COc1c(CNC2(c3noc(C)n3)CCC2)c(C)nn1C.Cl	-62.55
CN(C)CC1CN(Cc2ccc(F)cc2)Cc2nccn2C1.O=C(O)C(F)(F)F.O=C(O)C(F)(F)F (centres undefined)	12.77
COCCN1CCc2nc(SCc3ccc(F)cc3)[nH]c(=O)c2C1	-62.28
Cc1nc(CN2CCCC(NCc3ccc4c(c3)CCO4)C2)no1 (centres undefined)	-110.8
CCCN(CCC)c1nc(N)nc(-c2cc(Cl)ccc2OC)n1	-49.81
Cc1cccc(SC2CCN(C(=O)CCNS(C)(=O)=O)CC2)c1	-80.26
Cc1cc(C)n(C2CN(CCc3ccncc3)C2)n1	-117
O=C(NCc1ncc[nH]1)c1c(F)cccc1I	-135.9
CCOC(=O)CNC(=O)N1CCc2onc(-c3ccc(Cl)cc3)c2C1	-35.73

From ChEMBL document CHEMBL3988442, “University of Dundee, Small-Polar-MMV Screening Library” (2021)
